The values below come from the supplement of paper PMC10849652.

The full data set covers some 8,800 targets. This sample favours those with a hit. About 0.5% of all pairs of compound and target were hits. Unmarked numbers belong to inactive results.

Sequence of UniProt O94842 (O94842 whole entry, looked up): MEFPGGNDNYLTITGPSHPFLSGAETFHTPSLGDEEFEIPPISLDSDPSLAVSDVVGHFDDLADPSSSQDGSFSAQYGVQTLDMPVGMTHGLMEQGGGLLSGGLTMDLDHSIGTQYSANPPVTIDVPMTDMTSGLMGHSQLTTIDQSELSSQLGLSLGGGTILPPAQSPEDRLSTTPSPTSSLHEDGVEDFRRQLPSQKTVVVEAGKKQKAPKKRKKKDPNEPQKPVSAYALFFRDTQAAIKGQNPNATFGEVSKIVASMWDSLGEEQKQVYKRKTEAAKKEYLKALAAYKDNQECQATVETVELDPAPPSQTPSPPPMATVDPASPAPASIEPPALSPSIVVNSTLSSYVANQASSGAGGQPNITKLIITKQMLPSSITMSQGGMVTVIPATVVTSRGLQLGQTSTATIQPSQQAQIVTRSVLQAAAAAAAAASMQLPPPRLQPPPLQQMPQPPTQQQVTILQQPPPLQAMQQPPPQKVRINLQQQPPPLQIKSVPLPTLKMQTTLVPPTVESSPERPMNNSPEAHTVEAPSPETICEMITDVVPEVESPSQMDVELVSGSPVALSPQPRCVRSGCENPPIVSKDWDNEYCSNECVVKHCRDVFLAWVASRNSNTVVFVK
Sequence of UniProt Q5TAX3 (Q5TAX3 whole entry, looked up): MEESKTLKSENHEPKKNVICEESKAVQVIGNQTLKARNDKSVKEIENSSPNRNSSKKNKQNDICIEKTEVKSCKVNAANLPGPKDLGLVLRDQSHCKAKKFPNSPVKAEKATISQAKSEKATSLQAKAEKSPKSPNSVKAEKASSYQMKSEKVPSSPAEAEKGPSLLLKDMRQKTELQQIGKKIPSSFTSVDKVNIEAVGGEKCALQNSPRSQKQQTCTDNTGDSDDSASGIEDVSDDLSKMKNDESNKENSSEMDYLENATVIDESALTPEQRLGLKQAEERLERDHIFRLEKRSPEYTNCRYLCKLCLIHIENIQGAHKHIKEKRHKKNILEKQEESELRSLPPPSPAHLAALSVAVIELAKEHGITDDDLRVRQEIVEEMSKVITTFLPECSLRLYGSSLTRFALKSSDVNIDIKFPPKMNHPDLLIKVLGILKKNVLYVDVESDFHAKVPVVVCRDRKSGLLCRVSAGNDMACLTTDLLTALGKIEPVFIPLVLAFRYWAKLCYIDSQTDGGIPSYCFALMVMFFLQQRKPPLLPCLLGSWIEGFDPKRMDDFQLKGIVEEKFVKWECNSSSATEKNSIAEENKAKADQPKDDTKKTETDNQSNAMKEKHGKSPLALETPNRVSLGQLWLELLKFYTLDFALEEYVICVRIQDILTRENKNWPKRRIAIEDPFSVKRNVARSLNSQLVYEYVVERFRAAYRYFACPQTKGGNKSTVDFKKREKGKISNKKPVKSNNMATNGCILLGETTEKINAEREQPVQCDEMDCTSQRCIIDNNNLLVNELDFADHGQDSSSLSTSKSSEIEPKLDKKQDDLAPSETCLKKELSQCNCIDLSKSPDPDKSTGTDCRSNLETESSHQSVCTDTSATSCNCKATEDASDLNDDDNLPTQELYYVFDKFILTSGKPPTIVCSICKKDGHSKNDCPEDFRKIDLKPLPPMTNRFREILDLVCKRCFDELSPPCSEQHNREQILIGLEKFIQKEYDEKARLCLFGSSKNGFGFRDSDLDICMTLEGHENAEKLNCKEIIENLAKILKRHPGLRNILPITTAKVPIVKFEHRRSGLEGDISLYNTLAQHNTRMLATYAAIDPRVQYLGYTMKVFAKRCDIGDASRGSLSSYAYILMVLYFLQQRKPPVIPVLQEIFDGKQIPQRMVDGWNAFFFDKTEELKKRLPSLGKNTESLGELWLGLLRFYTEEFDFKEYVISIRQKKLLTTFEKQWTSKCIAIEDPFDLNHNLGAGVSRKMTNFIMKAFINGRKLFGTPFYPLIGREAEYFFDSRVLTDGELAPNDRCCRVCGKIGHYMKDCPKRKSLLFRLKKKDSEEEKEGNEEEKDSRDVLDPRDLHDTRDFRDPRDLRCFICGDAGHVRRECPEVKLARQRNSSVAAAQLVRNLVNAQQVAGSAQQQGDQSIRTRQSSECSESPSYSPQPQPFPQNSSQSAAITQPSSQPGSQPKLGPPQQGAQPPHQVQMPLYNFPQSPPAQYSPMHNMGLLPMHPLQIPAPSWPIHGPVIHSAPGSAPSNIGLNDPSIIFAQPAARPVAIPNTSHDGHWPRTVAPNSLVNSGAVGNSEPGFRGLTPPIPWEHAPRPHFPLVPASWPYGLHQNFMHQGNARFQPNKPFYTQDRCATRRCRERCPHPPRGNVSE
Sequence of UniProt Q5JUR7 (Q5JUR7 whole entry, looked up): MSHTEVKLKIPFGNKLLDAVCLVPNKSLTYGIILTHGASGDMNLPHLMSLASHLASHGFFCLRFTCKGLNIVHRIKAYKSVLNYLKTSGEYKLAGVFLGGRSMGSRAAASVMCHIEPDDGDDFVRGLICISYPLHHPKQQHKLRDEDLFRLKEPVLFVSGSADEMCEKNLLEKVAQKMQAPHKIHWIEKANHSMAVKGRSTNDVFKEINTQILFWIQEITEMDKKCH
Sequence of UniProt Q96K49 (Q96K49 whole entry, looked up): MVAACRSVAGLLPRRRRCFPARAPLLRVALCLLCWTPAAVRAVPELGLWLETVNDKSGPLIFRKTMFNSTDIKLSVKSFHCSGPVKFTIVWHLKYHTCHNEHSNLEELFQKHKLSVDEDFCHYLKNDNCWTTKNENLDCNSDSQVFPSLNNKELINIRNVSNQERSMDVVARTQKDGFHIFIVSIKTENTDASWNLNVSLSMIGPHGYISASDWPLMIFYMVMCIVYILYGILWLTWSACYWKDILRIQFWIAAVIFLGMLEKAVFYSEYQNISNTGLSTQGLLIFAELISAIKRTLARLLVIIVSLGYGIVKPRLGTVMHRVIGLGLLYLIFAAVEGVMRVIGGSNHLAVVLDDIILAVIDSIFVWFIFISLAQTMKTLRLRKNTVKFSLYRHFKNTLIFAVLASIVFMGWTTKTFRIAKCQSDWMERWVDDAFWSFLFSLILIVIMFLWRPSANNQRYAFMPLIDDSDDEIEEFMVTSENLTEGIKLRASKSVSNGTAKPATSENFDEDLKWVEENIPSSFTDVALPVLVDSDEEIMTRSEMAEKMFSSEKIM
Sequence of UniProt Q13509 (Q13509 whole entry, looked up): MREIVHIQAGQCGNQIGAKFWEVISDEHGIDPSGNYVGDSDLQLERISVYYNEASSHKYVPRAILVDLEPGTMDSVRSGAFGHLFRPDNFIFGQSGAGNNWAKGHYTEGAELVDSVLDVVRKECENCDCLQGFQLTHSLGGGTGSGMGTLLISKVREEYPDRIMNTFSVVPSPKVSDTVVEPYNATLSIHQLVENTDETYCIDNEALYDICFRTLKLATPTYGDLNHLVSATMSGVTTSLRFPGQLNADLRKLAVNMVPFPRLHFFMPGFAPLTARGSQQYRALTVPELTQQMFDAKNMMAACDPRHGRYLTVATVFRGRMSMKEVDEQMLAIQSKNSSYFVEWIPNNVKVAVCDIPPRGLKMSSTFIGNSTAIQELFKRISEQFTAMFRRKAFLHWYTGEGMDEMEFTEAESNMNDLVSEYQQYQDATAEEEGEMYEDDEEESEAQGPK
Sequence of UniProt Q9UKI8 (Q9UKI8 whole entry, looked up): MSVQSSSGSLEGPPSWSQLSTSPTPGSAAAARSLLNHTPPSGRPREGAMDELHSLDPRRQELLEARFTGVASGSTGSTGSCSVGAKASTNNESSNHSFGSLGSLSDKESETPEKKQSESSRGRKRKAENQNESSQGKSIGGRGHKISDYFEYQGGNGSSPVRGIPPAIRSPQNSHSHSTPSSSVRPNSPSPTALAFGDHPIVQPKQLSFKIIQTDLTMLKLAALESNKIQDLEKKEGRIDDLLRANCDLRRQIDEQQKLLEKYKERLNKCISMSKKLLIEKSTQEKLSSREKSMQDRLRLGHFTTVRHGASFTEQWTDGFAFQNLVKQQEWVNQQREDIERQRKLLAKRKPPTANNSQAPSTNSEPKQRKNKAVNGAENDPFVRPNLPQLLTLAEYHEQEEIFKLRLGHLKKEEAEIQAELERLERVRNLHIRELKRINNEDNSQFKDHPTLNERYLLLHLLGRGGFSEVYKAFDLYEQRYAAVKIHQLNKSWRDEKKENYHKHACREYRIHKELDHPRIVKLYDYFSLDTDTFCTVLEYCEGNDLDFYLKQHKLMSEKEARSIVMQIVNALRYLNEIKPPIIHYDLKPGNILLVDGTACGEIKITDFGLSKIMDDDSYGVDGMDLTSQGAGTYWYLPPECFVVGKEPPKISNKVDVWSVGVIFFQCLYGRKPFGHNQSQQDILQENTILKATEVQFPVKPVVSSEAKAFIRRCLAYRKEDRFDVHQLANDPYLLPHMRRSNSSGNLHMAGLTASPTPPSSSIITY
Sequence of UniProt Q12788 (Q12788 whole entry, looked up): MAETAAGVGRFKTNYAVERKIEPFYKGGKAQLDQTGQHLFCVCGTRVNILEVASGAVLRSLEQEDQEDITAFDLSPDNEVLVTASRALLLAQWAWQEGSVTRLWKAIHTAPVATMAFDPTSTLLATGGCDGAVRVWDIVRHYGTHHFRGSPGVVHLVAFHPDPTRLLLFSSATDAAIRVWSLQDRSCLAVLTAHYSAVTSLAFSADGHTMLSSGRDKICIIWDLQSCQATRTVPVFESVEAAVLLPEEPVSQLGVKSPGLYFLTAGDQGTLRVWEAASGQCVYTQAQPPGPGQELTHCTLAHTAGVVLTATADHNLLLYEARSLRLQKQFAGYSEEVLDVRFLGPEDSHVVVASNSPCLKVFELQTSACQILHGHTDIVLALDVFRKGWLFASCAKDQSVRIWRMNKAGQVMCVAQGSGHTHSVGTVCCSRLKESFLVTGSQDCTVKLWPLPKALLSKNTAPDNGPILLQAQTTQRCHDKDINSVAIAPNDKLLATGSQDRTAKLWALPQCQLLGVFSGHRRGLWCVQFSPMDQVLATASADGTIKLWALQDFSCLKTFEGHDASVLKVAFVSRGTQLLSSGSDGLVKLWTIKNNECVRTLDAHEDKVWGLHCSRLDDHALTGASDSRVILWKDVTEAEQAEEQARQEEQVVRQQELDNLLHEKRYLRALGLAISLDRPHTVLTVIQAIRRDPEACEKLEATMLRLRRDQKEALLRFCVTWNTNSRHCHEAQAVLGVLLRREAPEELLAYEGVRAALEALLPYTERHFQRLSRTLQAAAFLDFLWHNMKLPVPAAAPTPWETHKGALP

Compound in the first experiment: CC[C@@H]1C(=O)N(C)c2cnc(Nc3ccc(C(=O)NC4CCN(C)CC4)cc3OC)nc2N1C1CCCC1
The experiment is described as follows: log2 fold change, soluble protein after heating vs DMSO (PISA); higher = thermal stabilisation; K562 lysate, 10 uM; active = over 0.2 and 3.5 SD of the protein, either way, in both replicates (recomputed). In a few lines:
(§1)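 Quantification was by TMTpro 16plex LC-MS/MS with equalised channel sums, applied to the supernatant after 21,000xg for 90 min. Samples were crude K562 extract at 1 mg/mL protein in PBS pH 7.4 with 1 mM MgCl2, treated with 10 μM compound for 30 min, heated for 3 min across 48°C-58°C, pooled and brought to 0.5% NP-40 at 4°C. Values are log-two fold changes in thermal stability relative to solvent controls, from duplicates.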
For the target TPP2 (UniProt Q5VZU9), the log2 fold change is 0.014.

For the target TUBGCP3 (UniProt Q96CW5), the log2 fold change was 0.001.

Take TEX30 (UniProt Q5JUR7): the log2 fold change is -0.077.

For TPM1 isoform 4 (UniProt P09493), the log2 fold change is -0.018.

TRAPPC9 isoform 2 (UniProt Q96Q05): the log2 fold change was -0.004.

Take TUT4 (UniProt Q5TAX3): the log2 fold change is -0.021.

With TRIM33 (UniProt H0Y612), the log2 fold change was 0.018.

For TECR (UniProt Q9NZ01), the log2 fold change is -0.02.

Turning to TP53RK (UniProt Q96S44), the log2 fold change is -0.058.

Consider THEMIS2 (UniProt Q5TEJ8), for which the log2 fold change was 0.016.

For the target TTC38 (UniProt Q5R3I4), the log2 fold change is 0.004.

As to TPM4 (UniProt P67936), the log2 fold change is 0.125.

As to TMOD1 (UniProt P28289), the log2 fold change was -0.027.

For TOX4 (UniProt O94842), the log2 fold change is 0.06.

TMEM199 (UniProt Q8N511): the log2 fold change was 0.023.

UBE4A isoform 2 (UniProt Q14139): the log2 fold change is 0.003.

Turning to TMEM87B (UniProt Q96K49), the log2 fold change is 0.018.

As to TMPO (UniProt P42167), the log2 fold change is -0.01.

Turning to TTI2 (UniProt Q6NXR4), the log2 fold change is -0.022.

On to TUBB3 (UniProt Q13509), for which the log2 fold change was -0.019.

As to TUBB (UniProt P07437), the log2 fold change is -0.02.

For TLK1 isoform 2 (UniProt Q9UKI8), the log2 fold change was -0.048.

TRA2A (UniProt Q13595): the log2 fold change was -0.037.

Consider TBL2 (UniProt Q9Y4P3), for which the log2 fold change is -0.029.

UBR4 (UniProt Q5T4S7): the log2 fold change is -0.037.

Regarding TPM4 isoform 2 (UniProt P67936), the log2 fold change was 0.052.

Consider TBL3 (UniProt Q12788), for which the log2 fold change was -0.018.

In the case of TTF2 (UniProt Q9UNY4), the log2 fold change is -0.028.

With TJP1 isoform 2 (UniProt Q07157), the log2 fold change is 0.064.

For TRIM65 (UniProt Q6PJ69), the log2 fold change is 0.026.

As for UBE3C (UniProt Q15386), the log2 fold change is -0.021.

Take UBAP2 (UniProt Q5T6F2): the log2 fold change was 0.071.

With TUBA1B (UniProt P68363), the log2 fold change was -0.02.

On to TSPAN13 (UniProt O95857), for which the log2 fold change is 0.177.

Compound in another experiment: CC[C@@H]1C(=O)N(C)c2cnc(Nc3ccc(C(=O)N[C@H]4CC[C@H](N5CCN(CC6CC6)CC5)CC4)cc3OC)nc2N1C(C)C [volasertib]
Described as above. A digest of the protocol:
as §1
As to TPP2 (UniProt Q5VZU9), the log2 fold change was 0.003.

Turning to TUBGCP3 (UniProt Q96CW5), the log2 fold change was -0.039.

For the target TEX30 (UniProt Q5JUR7), the log2 fold change was -0.051.

TPM1 isoform 4 (UniProt P09493): the log2 fold change is 0.033.

Regarding TRAPPC9 isoform 2 (UniProt Q96Q05), the log2 fold change was -0.059.

Regarding TUT4 (UniProt Q5TAX3), the log2 fold change was -0.06.

With TRIM33 (UniProt H0Y612), the log2 fold change is 0.012.

Consider TECR (UniProt Q9NZ01), for which the log2 fold change was 0.001.

Consider TP53RK (UniProt Q96S44), for which the log2 fold change is -0.002.

With THEMIS2 (UniProt Q5TEJ8), the log2 fold change is 0.132.

TTC38 (UniProt Q5R3I4): the log2 fold change was -0.001.

Turning to TPM4 (UniProt P67936), the log2 fold change was 0.055.

TMOD1 (UniProt P28289): the log2 fold change is -0.031.

With TOX4 (UniProt O94842), the log2 fold change is -0.027.

As for TMEM199 (UniProt Q8N511), the log2 fold change was 0.

Consider UBE4A isoform 2 (UniProt Q14139), for which the log2 fold change is -0.053.

Regarding TMEM87B (UniProt Q96K49), the log2 fold change was 0.005.

For TMPO (UniProt P42167), the log2 fold change was 0.013.

Consider TTI2 (UniProt Q6NXR4), for which the log2 fold change is -0.048.

Take TUBB3 (UniProt Q13509): the log2 fold change was -0.046.

For TUBB (UniProt P07437), the log2 fold change is -0.063.

TLK1 isoform 2 (UniProt Q9UKI8): the log2 fold change is -0.078.

Consider TRA2A (UniProt Q13595), for which the log2 fold change is -0.052.

Turning to TBL2 (UniProt Q9Y4P3), the log2 fold change was -0.034.

Turning to UBR4 (UniProt Q5T4S7), the log2 fold change is -0.03.

As for TPM4 isoform 2 (UniProt P67936), the log2 fold change was 0.005.

Turning to TBL3 (UniProt Q12788), the log2 fold change was -0.006.

TTF2 (UniProt Q9UNY4): the log2 fold change was 0.022.

For the target TJP1 isoform 2 (UniProt Q07157), the log2 fold change is -0.01.

Turning to TRIM65 (UniProt Q6PJ69), the log2 fold change was -0.076.

As to UBE3C (UniProt Q15386), the log2 fold change was -0.073.

As for UBAP2 (UniProt Q5T6F2), the log2 fold change was -0.002.

With TUBA1B (UniProt P68363), the log2 fold change is -0.046.

As for TSPAN13 (UniProt O95857), the log2 fold change is 0.032.

Compound in another experiment: CCn1c(C(=O)N(C2CC2)C2CC2)cc2c3c(ncn3C)c(Nc3cc(C)n(C)n3)nc21
Described as above. In a few lines:
as §1
With TPP2 (UniProt Q5VZU9), the log2 fold change was -0.005.

For TUBGCP3 (UniProt Q96CW5), the log2 fold change was 0.028.

For the target TEX30 (UniProt Q5JUR7), the log2 fold change is 0.005.

Regarding TPM1 isoform 4 (UniProt P09493), the log2 fold change is 0.013.

Consider TRAPPC9 isoform 2 (UniProt Q96Q05), for which the log2 fold change is 0.021.

On to TUT4 (UniProt Q5TAX3), for which the log2 fold change was 0.031.

Consider TRIM33 (UniProt H0Y612), for which the log2 fold change was 0.093.

TECR (UniProt Q9NZ01): the log2 fold change was 0.032.

Take TP53RK (UniProt Q96S44): the log2 fold change was 0.013.

THEMIS2 (UniProt Q5TEJ8): the log2 fold change was 0.015.

As to TTC38 (UniProt Q5R3I4), the log2 fold change is -0.047.

As to TPM4 (UniProt P67936), the log2 fold change was 0.018.

Consider TMOD1 (UniProt P28289), for which the log2 fold change was -0.024.

For the target TOX4 (UniProt O94842), the log2 fold change was -0.018.

With TMEM199 (UniProt Q8N511), the log2 fold change was -0.003.

On to UBE4A isoform 2 (UniProt Q14139), for which the log2 fold change was 0.031.

As for TMEM87B (UniProt Q96K49), the log2 fold change was -0.006.

Consider TMPO (UniProt P42167), for which the log2 fold change is 0.022.

Regarding TTI2 (UniProt Q6NXR4), the log2 fold change was -0.004.

As for TUBB3 (UniProt Q13509), the log2 fold change is 0.027.

For the target TUBB (UniProt P07437), the log2 fold change is -0.017.

With TLK1 isoform 2 (UniProt Q9UKI8), the log2 fold change was 0.01.

On to TRA2A (UniProt Q13595), for which the log2 fold change was 0.073.

Regarding TBL2 (UniProt Q9Y4P3), the log2 fold change is -0.045.

For the target UBR4 (UniProt Q5T4S7), the log2 fold change was 0.019.

On to TPM4 isoform 2 (UniProt P67936), for which the log2 fold change was 0.048.

Turning to TBL3 (UniProt Q12788), the log2 fold change was 0.004.

TTF2 (UniProt Q9UNY4): the log2 fold change is 0.003.

Regarding TJP1 isoform 2 (UniProt Q07157), the log2 fold change is -0.045.

Turning to TRIM65 (UniProt Q6PJ69), the log2 fold change was 0.

UBE3C (UniProt Q15386): the log2 fold change was 0.086.

Take UBAP2 (UniProt Q5T6F2): the log2 fold change is 0.004.

Regarding TUBA1B (UniProt P68363), the log2 fold change was 0.013.

TSPAN13 (UniProt O95857): the log2 fold change was 0.046.
